Holding throughout (conditions): mRNA level, 48 h; actives raise or lower the signal
Read-out in one assay: BCL2L11 (gene 10018)
Briefly: LTEA_HepaRG_BCL2L11: Life Technologies and Expression Analysis (LTEA) Assay for Bcl-2 (BCL2L11) gene using HepaRG (AID 2283473). The method, boiled down:
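HepaRG, 48 h exposure, 8-pt half-log series from 100 uM in 0.5% DMSO, duplicates; qRT-PCR (Fluidigm TaqMan) for BCL2L11, housekeeping-normalized; bidirectional curve fit relative to DMSO baseline.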

Read-out in assay [1]: Apolipoprotein A-V (APOA5) gene, APOA5 (gene 116519)
Briefly: LTEA_HepaRG_APOA5: Life Technologies and Expression Analysis (LTEA) Assay for Apolipoprotein A-V (APOA5) gene using HepaRG (AID 2283474). The method, boiled down:
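HepaRG, 48 h chemical exposure in serum-free induction medium, 8-pt half-log series (top 100 uM), 0.5% DMSO vehicle, duplicates. Readout: APOA5 mRNA by qRT-PCR, housekeeping-normalized; bidirectional fit vs DMSO baseline.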

Read-out in assay [2]: Apoptosis regulator Bcl-2 (Homo sapiens) (UniProt P10415)
Briefly: LTEA_HepaRG_BCL2: Life Technologies and Expression Analysis (LTEA) Assay for Bcl-2 gene using HepaRG (AID 2283475). An outline of the steps: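 qRT-PCR of BCL2 transcript, normalized to three housekeeping genes (ACTB, GAPDH, POLR2A), after 48 h chemical exposure of HepaRG cells; concentrations top 100 uM with half-log dilutions, 0.5% DMSO vehicle, duplicates; changes up or down fitted relative to vehicle.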

Read-out in assay [3]: Bcl-2 (BID) gene, BID (gene 637)
The assay is described as follows: LTEA_HepaRG_BID: Life Technologies and Expression Analysis (LTEA) Assay for Bcl-2 (BID) gene using HepaRG (AID 2283476). An outline of the steps: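 Duplicate 48 h treatments of HepaRG cells in serum-free induction medium spanned 100 uM downward in half-log steps, 0.5% DMSO. Transcript change quantified by qRT-PCR against three housekeeping genes, fitted up or down versus DMSO.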

Read-out in a further assay: Caspase-3 (Homo sapiens) (UniProt P42574)
Briefly: LTEA_HepaRG_CASP3: Life Technologies and Expression Analysis (LTEA) Assay for cysteine-aspartic acid protease (CASP3) using HepaRG (AID 2283477). An outline of the steps: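 HepaRG, 48 h exposure, 8 conc. (top 100 uM, half-log steps, duplicate), 0.5% DMSO vehicle; qRT-PCR of CASP3 transcript, housekeeping-normalised (ACTB/GAPDH/POLR2A); bidirectional curve fit vs DMSO baseline.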

Read-out in assay [4]: Cytochrome P450 (CYP24A1), CYP24A1 (gene 1591)
Briefly: LTEA_HepaRG_CYP24A1: Life Technologies and Expression Analysis (LTEA) Assay for Cytochrome P450 (CYP24A1) using HepaRG (AID 2283478). An outline of the steps: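 qRT-PCR read-out: CYP24A1 transcript levels normalized to three housekeeping genes, bidirectional curve fits against 0.5% DMSO baseline. Human HepaRG cells treated 48 h with chemicals at eight concentrations from 100 uM in half-log steps.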

Read-out in assay [5]: Cytochrome P450 (CYP1A2), CYP1A2 (gene 1544)
Briefly: LTEA_HepaRG_CYP1A2: Life Technologies and Expression Analysis (LTEA) Assay for Cytochrome P450 (CYP1A2) using HepaRG (AID 2283479). The method, boiled down: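 HepaRG, 48 h exposure, top 100 uM, half-log 8-pt, 0.5% DMSO vehicle, duplicates. Readout: TaqMan qRT-PCR of CYP1A2 mRNA, housekeeping-normalized (ACTB/GAPDH/POLR2A). Gain/loss fit relative to DMSO baseline.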

Read-out in assay [6]: cysteine-aspartic acid protease (CASP8), CASP8 (gene 841)
Briefly: LTEA_HepaRG_CASP8: Life Technologies and Expression Analysis (LTEA) Assay for cysteine-aspartic acid protease (CASP8) using HepaRG (AID 2283480). The method, boiled down:
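Concentration-response in duplicate up to 100 uM (half-log steps, 0.5% DMSO) on differentiated HepaRG cultures for 48 h. Expression change of CASP8 mRNA is determined by TaqMan qRT-PCR with housekeeping-gene normalization.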

Read-out in assay [7]: Cytochrome P450 (CYP2B6), CYP2B6 (gene 1555)
The assay is described as follows: LTEA_HepaRG_CYP2B6: Life Technologies and Expression Analysis (LTEA) Assay for Cytochrome P450 (CYP2B6) using HepaRG (AID 2283481). The method, boiled down: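 Read-out is CYP2B6 mRNA by TaqMan qRT-PCR, normalized to three housekeeping genes and fitted bidirectionally against 0.5% DMSO baseline. Human HepaRG cells received test chemicals for 48 h, top concentration 100 uM, half-log dilutions.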

Read-out in assay [8]: Cytochrome P450 2C19 (Homo sapiens) (UniProt P33261)
The assay is described as follows: LTEA_HepaRG_CYP2C19: Life Technologies and Expression Analysis (LTEA) Assay for CYP2C19 using HepaRG (AID 2283482). An outline of the steps: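 HepaRG, 48 h chemical exposure, 8-pt half-log series from 100 uM in 0.5% DMSO, duplicates. Readout: CYP2C19 mRNA by TaqMan qRT-PCR, housekeeping-normalized. Bidirectional fit vs DMSO baseline; phenobarbital 1mM as induction control.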

Read-out in a further assay: CYP2C9 (gene 1559)
The assay is described as follows: LTEA_HepaRG_CYP2C9: Life Technologies and Expression Analysis (LTEA) Assay for CYP2C9 using HepaRG (AID 2283484). The method, boiled down:
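Eight-point concentration-response (highest 100 uM, half-log dilutions) in HepaRG cells for 48 h; CYP2C9 expression by qRT-PCR normalized to ACTB, GAPDH, POLR2A. Bidirectional fit, DMSO baseline.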

Read-out in the next assay: CYP2E1 (gene 1571)
Briefly: LTEA_HepaRG_CYP2E1: Life Technologies and Expression Analysis (LTEA) Assay for CYP2E1 using HepaRG (AID 2283485). The method, boiled down:
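CYP2E1 transcript measured by Fluidigm qRT-PCR against three housekeeping genes in human HepaRG cells treated 48 h (top 100 uM, half-log steps, 0.5% DMSO vehicle). Gain or loss fitted relative to DMSO baseline.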

Read-out in the next assay: CYP4A11 (gene 1579)
Briefly: LTEA_HepaRG_CYP4A11: Life Technologies and Expression Analysis (LTEA) Assay for CYP4A11 using HepaRG (AID 2283486). The method, boiled down: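 CYP4A11 transcript levels were quantified by TaqMan qRT-PCR after HepaRG human liver cells were treated for 48 hours with test chemicals (top 100 uM, half-log dilutions, 0.5% DMSO). Gain or loss of signal was fitted relative to DMSO.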

Read-out in assay [9]: Cytochrome P450 3A4 (Homo sapiens) (UniProt P08684)
Briefly: LTEA_HepaRG_CYP3A4: Life Technologies and Expression Analysis (LTEA) Assay for CYP3A4 using HepaRG (AID 2283487). The method, boiled down:
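Differentiated HepaRG cells in serum-free induction medium exposed in duplicate for 48 h to 8 half-log concentrations up to 100 uM in 0.5% DMSO. CYP3A4 mRNA measured by qRT-PCR normalized to ACTB, GAPDH and POLR2A; bidirectional fit versus DMSO.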

Read-out in assay [10]: DNA damage-inducible transcript 3 (DDIT3), DDIT3 (gene 1649)
Briefly: LTEA_HepaRG_DDIT3: Life Technologies and Expression Analysis (LTEA) Assay for DNA damage-inducible transcript 3 (DDIT3) using HepaRG (AID 2283488). The method, boiled down: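 DDIT3 transcript was quantified by qRT-PCR with ACTB/GAPDH/POLR2A normalization after 48 h chemical treatment of differentiated HepaRG cells in 0.5% DMSO. Dosing was eight-point, half-log, top 100 uM, duplicate wells. Curves fitted bidirectionally versus DMSO.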

Read-out in assay [11]: Pro-epidermal growth factor (Homo sapiens) (UniProt P01133)
Briefly: LTEA_HepaRG_EGF: Life Technologies and Expression Analysis (LTEA) Assay for Epidermal growth factor (EGF) using HepaRG (AID 2283489). The method, boiled down:
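qRT-PCR readout of EGF transcript after 48 h chemical exposure of HepaRG cells; eight concentrations from 100 uM down in half-log steps, duplicate wells, 0.5% DMSO vehicle. Bidirectional curve fitting against DMSO baseline.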

Read-out in assay [12]: Early growth response protein 1 (EGR1) transcription factor, EGR1 (gene 1958)
The assay is described as follows: LTEA_HepaRG_EGR1: Life Technologies and Expression Analysis (LTEA) Assay for Early growth response protein 1 (EGR1) transcription factor using HepaRG (AID 2283490). The method, boiled down: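 EGR1 expression change in human HepaRG after 48 h chemical exposure, assessed by housekeeping-normalized qRT-PCR; concentration-response up to 100 uM, fitted in both directions against DMSO controls.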

Read-out in assay [13]: Ezrin (EZR), EZR (gene 7430)
The assay is described as follows: LTEA_HepaRG_EZR: Life Technologies and Expression Analysis (LTEA) Assay for Ezrin (EZR) using HepaRG (AID 2283491). The method, boiled down:
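Differentiated human HepaRG cells, 48 h after plating, were exposed in serum-free induction medium for 48 hours to eight half-log concentrations up to 100 uM in 0.5% DMSO. EZR mRNA was measured by TaqMan qRT-PCR, normalized to ACTB, GAPDH and POLR2A, and fitted bidirectionally against DMSO.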

Read-out in assay [14]: Cytochrome P450 3A7 (Homo sapiens) (UniProt P24462)
Briefly: LTEA_HepaRG_CYP3A7: Life Technologies and Expression Analysis (LTEA) Assay for CYP3A7 using HepaRG (AID 2283492). An outline of the steps:
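CYP3A7 transcript levels were read by TaqMan qRT-PCR on Fluidigm arrays after 48 h chemical exposure of human HepaRG cells, with housekeeping-gene normalisation. Eight half-log concentrations up to 100 uM in 0.5% DMSO were tested in duplicate.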

Molecules are shown by their SMILES. Activity calls are given as the source filed them. Rule for the calls: active = hit-call score of the fitted dose curve at least 0.9, where 1 is the maximum; inactive = score below 0.9.

Caspase-3 (Homo sapiens), sequence (P42574 whole entry, looked up): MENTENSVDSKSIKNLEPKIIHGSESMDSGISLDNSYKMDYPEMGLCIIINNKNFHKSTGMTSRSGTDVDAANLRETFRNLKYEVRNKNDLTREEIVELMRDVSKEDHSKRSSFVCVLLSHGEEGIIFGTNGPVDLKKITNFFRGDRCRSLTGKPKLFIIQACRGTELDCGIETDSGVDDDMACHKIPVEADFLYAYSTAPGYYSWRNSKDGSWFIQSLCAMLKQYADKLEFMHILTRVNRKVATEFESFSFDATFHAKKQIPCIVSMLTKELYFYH
Cytochrome P450 2C19 (Homo sapiens), sequence (P33261 whole entry, looked up): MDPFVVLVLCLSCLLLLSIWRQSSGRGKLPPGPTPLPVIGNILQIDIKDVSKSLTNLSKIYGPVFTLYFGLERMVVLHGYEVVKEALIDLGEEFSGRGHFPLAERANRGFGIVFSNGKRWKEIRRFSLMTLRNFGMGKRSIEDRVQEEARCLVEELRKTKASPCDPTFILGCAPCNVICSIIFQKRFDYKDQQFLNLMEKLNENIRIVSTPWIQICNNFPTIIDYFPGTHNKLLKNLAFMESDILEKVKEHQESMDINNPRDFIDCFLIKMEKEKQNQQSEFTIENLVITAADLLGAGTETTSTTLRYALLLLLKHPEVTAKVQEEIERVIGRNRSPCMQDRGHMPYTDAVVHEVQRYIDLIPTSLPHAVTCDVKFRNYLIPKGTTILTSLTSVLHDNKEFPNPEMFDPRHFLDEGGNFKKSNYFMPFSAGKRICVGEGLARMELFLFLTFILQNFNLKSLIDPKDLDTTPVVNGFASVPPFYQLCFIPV
Cytochrome P450 3A7 (Homo sapiens), sequence (P24462 whole entry, looked up): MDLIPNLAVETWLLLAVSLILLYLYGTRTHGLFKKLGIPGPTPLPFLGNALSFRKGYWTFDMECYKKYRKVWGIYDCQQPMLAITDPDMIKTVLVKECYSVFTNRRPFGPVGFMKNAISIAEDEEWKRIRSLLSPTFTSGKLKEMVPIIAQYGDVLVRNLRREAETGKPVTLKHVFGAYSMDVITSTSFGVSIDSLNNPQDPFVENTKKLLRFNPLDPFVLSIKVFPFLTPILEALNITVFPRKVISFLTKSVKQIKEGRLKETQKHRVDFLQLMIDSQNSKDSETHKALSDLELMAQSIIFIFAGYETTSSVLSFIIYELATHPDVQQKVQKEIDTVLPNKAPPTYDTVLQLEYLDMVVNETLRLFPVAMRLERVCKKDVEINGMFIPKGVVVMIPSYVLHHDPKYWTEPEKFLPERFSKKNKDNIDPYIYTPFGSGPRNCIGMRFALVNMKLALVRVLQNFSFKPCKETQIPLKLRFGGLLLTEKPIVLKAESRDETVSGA
Apoptosis regulator Bcl-2 (Homo sapiens), sequence (P10415 whole entry, looked up): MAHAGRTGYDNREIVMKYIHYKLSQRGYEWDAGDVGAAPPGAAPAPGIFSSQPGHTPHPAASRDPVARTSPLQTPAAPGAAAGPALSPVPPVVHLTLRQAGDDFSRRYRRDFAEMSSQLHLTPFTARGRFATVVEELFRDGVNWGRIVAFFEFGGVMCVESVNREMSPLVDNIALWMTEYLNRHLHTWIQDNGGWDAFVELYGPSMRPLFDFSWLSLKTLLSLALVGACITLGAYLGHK
Cytochrome P450 3A4 (Homo sapiens), sequence (P08684 whole entry, looked up): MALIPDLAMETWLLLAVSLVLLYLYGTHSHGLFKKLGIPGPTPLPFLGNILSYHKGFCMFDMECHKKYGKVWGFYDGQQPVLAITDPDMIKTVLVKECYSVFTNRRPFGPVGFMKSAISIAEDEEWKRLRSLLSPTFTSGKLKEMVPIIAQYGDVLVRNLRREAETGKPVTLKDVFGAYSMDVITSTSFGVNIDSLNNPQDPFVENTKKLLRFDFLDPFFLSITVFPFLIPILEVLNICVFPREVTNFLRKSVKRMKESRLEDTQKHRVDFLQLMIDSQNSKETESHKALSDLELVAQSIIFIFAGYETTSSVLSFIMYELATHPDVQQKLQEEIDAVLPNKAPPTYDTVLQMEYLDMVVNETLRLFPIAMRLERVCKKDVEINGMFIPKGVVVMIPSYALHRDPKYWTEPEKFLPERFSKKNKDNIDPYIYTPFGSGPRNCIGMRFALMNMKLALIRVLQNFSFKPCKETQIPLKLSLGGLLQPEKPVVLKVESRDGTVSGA

In general, AC50 refers to the midpoint of the concentration-response curve, whichever way the signal moves. Take `CNC(=O)Oc1cccc2c1OC(C)(C)C2`: the compound was called inactive (with BCL2L11 (gene 10018); in [1]; in assay [2]; in assay [3]; in the assay with Caspase-3 (Homo sapiens); in assay [4]). In addition, the compound was called inactive (in assay [5]; in assay [6]; with CYP2C9 (gene 1559); with CYP4A11 (gene 1579); in [10]; in assay [11]). The outcome in assay [12] and in assay [13] was inactive. In addition, the AC50 is 3.94 µM (active) in [7]; 17.4 µM (active) in assay [8]; 23.7 µM (active) with CYP2E1 (gene 1571); 6.81 µM (active) in [9]; 7.32 µM (active) in [14].

In the case of `O=C(Nc1ccccc1)c1ccccc1I`, the result (with BCL2L11 (gene 10018); in [1]; in [2]; in [3]; in the assay with Caspase-3 (Homo sapiens); in assay [4]) was inactive. Further, the outcome (in assay [6]; in [8]; with CYP4A11 (gene 1579); in [10]; in assay [11]; in assay [12]) was inactive. In addition, the compound was called inactive in assay [13] and in assay [14]. The AC50 in [5] is 10.4 µM (active); in assay [7], 11.1 µM (active); with CYP2C9 (gene 1559), 50 µM (active); with CYP2E1 (gene 1571), 32 µM (active).

As to `ClC1=C(Cl)[C@]2(Cl)[C@H]3[C@H]([C@@H]4C=C[C@H]3C4)[C@@]1(Cl)C2(Cl)Cl`, the outcome (in the assay with BCL2L11 (gene 10018); in assay [1]; in [2]; in assay [3]; with Caspase-3 (Homo sapiens); in [4]) was inactive. Further, the result (in assay [5]; in assay [6]; with CYP2C9 (gene 1559); in assay [10]; in [11]; in assay [12]) was inactive. Further, the call in assay [13] was inactive. Further, the AC50 in assay [7] is 2.2 µM (active); in assay [8], 3.63 µM (active); with CYP2E1 (gene 1571), 23 µM (active); in the assay with CYP4A11 (gene 1579), 29.6 µM (active); in assay [9] it was 4.36 µM (active); in [14], 8.45 µM (active).

In the case of `Nc1ccc(Cl)cc1N`, the AC50 in the assay with BCL2L11 (gene 10018) was 18.9 µM (active); in assay [1], 16.2 µM (active); in assay [2] it was 28.8 µM (active); in assay [5], 0.811 µM (active); in [7] it was 21.6 µM (active); in assay [8], 28.6 µM (active). Besides, the AC50 is 24.6 µM (active) in the assay with CYP2C9 (gene 1559); 19.5 µM (active) with CYP2E1 (gene 1571); 23.2 µM (active) with CYP4A11 (gene 1579); 19.7 µM (active) in assay [9]; 50 µM (active) in [10]; 12.9 µM (active) in assay [12]. In addition, the outcome (in assay [3]; in the assay with Caspase-3 (Homo sapiens); in assay [4]; in [6]; in [11]; in assay [13]) was inactive.

The record behind these values is PubChem BioAssay (EPA / NIEHS).
